# This is part of a sample that, as a whole, favours compounds with a hit. Of some 83,000 tested, about 20% had one in any assay.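 Single-dose data. Exposure time 48 hours. Values below 10 considered active.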 Values without a mark were called inactive. Activity calls are given as the source filed them.
# Key:
# Assay in all cases: NCI-60 one-dose screen, 48 h (100 = growth as untreated, 0 = no growth, -100 = all killed)
# Conditions in all cases: 10 µM unless noted
# T-47D breast = test system: T-47D breast
# BT-549 breast = test system: BT-549 breast
# MDA-MB-435 melanoma = test system: MDA-MB-435 melanoma
# SW-620 colon = test system: SW-620 colon
# HCT-116 colon = test system: HCT-116 colon
# KM12 colon = test system: KM12 colon
# MCF7 breast = test system: MCF7 breast
# HCC-2998 colon = test system: HCC-2998 colon
SMILES,growth (T-47D breast),growth (BT-549 breast),growth (MDA-MB-435 melanoma),growth (SW-620 colon),growth (HCT-116 colon),growth (KM12 colon),growth (MCF7 breast),growth (HCC-2998 colon) [%]
CNCCCOc1c(Br)cc(CCNC(=O)/C(Cc2ccc(OC)c(Br)c2)=N/O)cc1Br,54.7%,56.8%,41%,41%,19.8%,42.1%,–,–
O=S(c1ccccc1)c1ccc2nnnn2n1 (stereo not drawn),91.7%,98.1%,–,59.9%,60.7%,98.2%,86.3%,113
O=[N+]([O-])c1cccc(C2c3ccccc3Oc3ccccc32)c1,86.4%,116%,–,86.9%,68.3%,86.7%,98.7%,–
Nn1c(SCC(=O)Nc2cc(Cl)c(Cl)cc2Cl)nnc1-c1cc(F)c(Cl)cc1Cl,97.5%,87.4%,–,106%,91.2%,110%,–,139
COc1cc(/C=C\c2cc(/C=C\c3ccc(O)c(OC)c3)n(C(=O)CNc3ccccc3OC)n2)ccc1O,91.8%,66%,6.34% (active),36.4%,–,46.2%,–,112
CCc1c2cc(Cl)ccc2n2cc(Cc3ccccc3)[nH]c(=O)c12,104%,101%,102%,99.4%,–,98%,–,97.1
CCOc1ccc(NC(=O)Nc2cc(C(C)C)ccc2C)cc1,77.3%,114%,–,91.1%,36.3%,75.4%,111%,59.8
CCCc1nn2c(CCC(=O)c3nc4ccc([N+](=O)[O-])cc4[nH]3)nnc2s1,102%,111%,103%,97.6%,–,104%,–,100
COc1ccc(OC)c(NCC(=O)n2nc(/C=C\c3ccc(O)c(OC)c3)cc2/C=C\c2ccc(O)c(OC)c2)c1,15.5%,17.1%,5.88% (active),9.13% (active),–,11.1%,–,18
CCOC(=O)C(C)(CSSCC(C)(NC(=O)c1ccc2ccccc2c1)C(=O)OCC)NC(=O)c1ccc2ccccc2c1 (stereo not drawn),86.6%,138%,–,96.5%,47%,107%,92.2%,119
N#Cc1c(N)nc2c(c1N)C(c1ccc(Cl)cc1)C1=C(CCCC1=O)N2c1sc2c(c1C#N)CCCC2 (stereo not drawn),96.8%,96.1%,–,107%,70.8%,89.7%,99.7%,90.3
COc1cc(/C=C/C(=O)N2CCC=CC2=O)cc(OC)c1OC,25.6%,58.3%,–,29.3%,6.96% (active),66.6%,15.3%,100
COc1ccc(CNc2nc3ccccc3c3c(=O)c4ccccc4sc23)cc1OC,93.5%,103%,–,73.7%,68.8%,79.8%,73.9%,94
COc1ccccc1S(=O)(=O)Nc1ccc2c3c(cc(-c4ccoc4)nc13)C(=O)N2C,70.1%,78.7%,–,71.3%,63%,58.1%,35.5%,74.7
COc1cccc(C2CC(c3cc(OC)c(OC)c(OC)c3)=NN2)c1 (stereo not drawn),78.7%,93.6%,11.9%,51.7%,66.5%,54.7%,–,–
CC(CN(C)C)CN1c2ccccc2CCc2ccccc21 (stereo not drawn),78.1%,90.7%,–,93.3%,53.2%,106%,96.3%,–
COc1ccc(-c2nnc(SCC(=O)Nc3ccc(C(=O)/C=C/c4ccccc4)cc3)o2)cc1OC,98.7%,98.3%,–,103%,51.8%,99.6%,56%,116
CCNC(=O)Oc1ccc(/C(=C(/CC)Cc2ccccc2)c2ccc(OCCN3CCOCC3)cc2)cc1,20.5%,69.9%,–,59.3%,41.6%,37.3%,22.5%,79.5

SMILES,growth (T-47D breast),growth (BT-549 breast),growth (MDA-MB-435 melanoma),growth (SW-620 colon),growth (HCT-116 colon),growth (KM12 colon),growth (MCF7 breast),growth (HCC-2998 colon) [%]
CCOC(=O)C1=C(N)Oc2cc(OC)ccc2C1c1ccc(F)c(F)c1 (stereo not drawn),36.4%,50.2%,–,21.1%,31.8%,27%,16.6%,54.5
c1ccc2nc(Cn3cc[n+](Cc4ccc5ccccc5n4)c3)ccc2c1,29.8%,33.7%,52.8%,77.8%,–,48%,–,57.8
COc1ccc(SC2c3ccc(O)cc3Oc3nc(N)c(C#N)c(N)c32)cc1 (stereo not drawn),85.4%,30.7%,–,105%,94.9%,65.5%,90.7%,92.7
CC(=O)N1N=C(CCC(=O)c2nc3ccc([N+](=O)[O-])cc3[nH]2)OC1c1ccc(O)cc1 (stereo not drawn),85.5%,101%,105%,102%,–,95.8%,–,98.7
CC(C)(C)OC(=O)N1CCN(CCn2cc(C(F)(F)F)c3c(Cl)ncnc32)CC1,90.3%,118%,–,12%,12.1%,95.9%,87.4%,86.1
Nc1ncnc2c1c(C(F)(F)F)cn2[C@@H]1O[C@H](CO)[C@@H](O)[C@H]1O,-0.423% (active),-10.2% (active),–,5.25% (active),8.38% (active),4.05% (active),7.41% (active),–
CSc1ccc(C(=O)C[n+]2cccc(C)c2)cc1,90.6%,104%,–,102%,101%,100%,97.2%,115
O=C(NCCNc1nccc(-c2c(-c3cccc(O)c3)nc3sccn23)n1)c1ccc(N2CCOCC2)c(C(F)(F)F)c1,60.1%,53.8%,20.9%,111%,60.2%,77.5%,–,106
COC(=O)/C=C/C(=O)c1cc(C)cc(C)c1O,100%,103%,–,110%,106%,99.1%,95.5%,96.7
CS(=O)(=O)Nc1cccc(-c2ccc3ncnc(Nc4ccc(F)c(Cl)c4)c3c2)c1,-21.7% (active),–,38.7%,7.1% (active),16.1%,21.6%,15.3%,20.2
O=C(O)c1ccccc1C(=O)c1ccc(I)cc1,83.1%,–,107%,97.4%,99.9%,106%,92.1%,102
COc1ccc(C(=O)NC(=O)Nc2ccc3c(c2)NC(=O)/C3=C\c2[nH]c(C)c(CCC(=O)O)c2C)c(F)c1,21.5%,–,53.8%,38.5%,28.3%,15.5%,45.3%,46.8
Clc1ccc(OCc2nc(-c3ccccc3)n[nH]2)c(Cl)c1,95.6%,100%,–,97%,–,101%,–,99.8
O=C(C[n+]1ccccc1Cl)c1ccc2c(c1)CCCC2,79.6%,–,92.1%,82.8%,80.3%,82.2%,95.8%,103
CC(=O)Nc1ccc([I+]c2ccc([N+](=O)[O-])cc2)cc1,68.1%,–,109%,95.1%,81%,104%,94.8%,106
O=C(C[n+]1cccc(Br)c1)c1ccc2c(c1)CCCC2,91.6%,–,100%,103%,88.2%,108%,90.4%,103
C[C@@H]1CC2C3C[C@H](F)C4=CC(=O)C=C[C@]4(C)[C@@]3(F)[C@@H](O)C[C@]2(C)[C@@]1(O)C(=O)CO (stereo partly drawn),100%,–,93.3%,105%,101%,97.4%,93.9%,98.8
COc1cc(NC(=O)c2cc(OC)c3ccn(C)c3c2)cc2c1C[C@]1(C)CC[C@@H](O)C(C)(C)[C@H]1O2,57.5%,–,64%,57.7%,43.6%,65.3%,38.5%,74.6
